# Compounds with a hit are over-represented: about 6% of the library has one in this group of screens.
# D1 agonist: Allosteric Agonists of the Human D1 Dopamine Receptor: qHTS | activation, % at 2 µM | D(1A) dopamine receptor (Homo sapiens), P21728 | AID 504660, 2011 | HEK293 T-REx D1 cells, calcium flux, agonist mode | 360,000 compounds, 1% hits; in the data active = activation above about 30%; also: 0% is about no effect
# Target sequence (P21728 whole entry, looked up): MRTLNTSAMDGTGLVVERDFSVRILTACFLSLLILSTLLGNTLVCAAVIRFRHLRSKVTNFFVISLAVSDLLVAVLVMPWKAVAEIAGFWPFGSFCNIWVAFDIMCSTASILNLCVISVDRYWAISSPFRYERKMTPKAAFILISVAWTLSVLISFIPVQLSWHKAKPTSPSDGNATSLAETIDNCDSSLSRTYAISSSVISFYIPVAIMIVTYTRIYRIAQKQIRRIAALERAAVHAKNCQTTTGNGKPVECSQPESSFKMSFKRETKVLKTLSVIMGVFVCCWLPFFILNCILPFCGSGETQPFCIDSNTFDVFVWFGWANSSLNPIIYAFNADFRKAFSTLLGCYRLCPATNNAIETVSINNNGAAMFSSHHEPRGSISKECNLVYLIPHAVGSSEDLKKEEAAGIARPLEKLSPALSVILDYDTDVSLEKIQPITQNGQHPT
#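 Tetracycline-induced HEK293 TREx D1 cells, force-coupled to calcium signalling, were dye-loaded with a no-wash calcium kit. Compound was pin-added after a 10 s baseline. Fluorescence was read kinetically at 1 cycle/s for 180 s, with calcium rises flagged as agonism.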
# D3 antag: qHTS of D3 Dopamine Receptor Antagonist: qHTS | D(3) dopamine receptor (Homo sapiens), P35462 | max response, negative = inhibition, % | D3R cells, DiscoveRx beta-arrestin luminescence, antagonist mode; active compounds read low | 360,000 compounds, 2.5% hits; in the data active = max response below about -50%; inconclusive = no clear call, values can overlap the other calls; also: % is scaled to controls: 0 for no effect and ±100 for the full control effect
#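 Cells expressing the human receptor were seeded at 1500 cells/well, incubated overnight at 37 degrees C in 5% CO2, then exposed to library compounds with dopamine controls for 90 minutes at 37 degrees C before luminescent detection.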
# D3 ag: qHTS of D3 Dopamine Receptor Agonist: qHTS; D(3) dopamine receptor (Homo sapiens), P35462; D3R DiscoveRx beta-arrestin cells, luminescence, 90 min; max activation, %; 410,000 compounds, 0.58% hits; in the data active = max activation above about 30%; also: 0% is about no effect
#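 Agonist-mode cell screen: cells plated at 1500/well and incubated overnight at 37 °C, then exposed to library compounds for 90 min at 37 °C. Detection reagent was added for 30–60 min at room temperature, and luminescence was read.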
# D1 PAM: Potentiators of Human D1 Dopamine Receptor: qHTS. D(1A) dopamine receptor (Homo sapiens), P21728. HEK293 TREx D1 cells, calcium flux, dopamine EC20 potentiation. 360,000 compounds, 0.036% hits. potentiation, % at 10 µM; in the data active = potentiation above about 30%; also: 0% is about no effect
# D1 antagonist: Antagonist of Human D 1 Dopamine Receptor: qHTS. HEK293 TREx D1 cells, calcium flux, dopamine EC80; active compounds read low. activity change, negative = inhibition, % at 10 µM. 360,000 compounds, 3.2% hits; in the data active = activity change below about -30%; also: % is scaled to controls: 0 for no effect and ±100 for the full control effect
#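 After overnight tetracycline induction at 30 C, force-coupled D1 HEK293 cells took up a no-wash calcium dye at room temperature. Compounds were added and monitored 180 s, and the response to EC80 dopamine was then recorded.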
# * = called active by the depositor; ? = inconclusive; . = no result shown; ! = not active in a repeat.
SMILES,D1 agonist,D3 antag,D3 ag,D1 PAM,D1 antagonist
Clc1ccc(CNCCCSc2ncccn2)cc1Cl,9.8,-67.2*,0.7,0.0,2.5
COc1ccc(N(C)S(=O)(=O)c2cccc(C(=O)NCC(c3cccs3)N(C)C)c2)cc1 (stereo not drawn),3.5,-67.0*,-28.4,-2.4,-5.8
C[C@@H](C[C@@H](O)[C@H](O)C(C)(C)O)[C@@H]1CC[C@]2(C)C3=CC[C@H]4C(C)(C)C(=O)CC[C@]4(C)[C@H]3CC[C@@]12C,0.3,120.3,44.8*,6.7,12.9
Cc1ccsc1C1C(C#N)=C(N)Oc2n[nH]c(C)c21 (stereo not drawn),2.0,0.0,-2.9,-3.0,-12.0
CCOc1ccccc1NC(=O)c1c(NCc2ccc(OC)c(OC)c2OC)sc2c1CCC(C)C2 (stereo not drawn),1.0,.,-19.6,-1.9,-12.8
CN(C)c1ccc(NC(=O)Nc2nc(C(N)C3CCCCC3)cs2)cc1 (stereo not drawn),.,-21.5,5.3,.,.
O=C1c2ccccc2C(=O)N1Cc1cc(Cl)c(O)c([N+](=O)[O-])c1,4.2,-8.2,-7.1,2.3,3.2
CC[C@H](C)[C@H](N)C(=O)O,.,.,-12.6,.,.
CC(NC(=O)NC1CCCCC1)C(c1cccs1)N1CCN(c2ccccc2)CC1 (stereo not drawn),-2.5,-55.0*,-7.5,-2.1,-0.5
Cc1ccn2c(NCc3ccccc3)c(-c3cccc(SC4CCCCC4)c3)nc2c1,.,103.3,41.3*!,.,.
COc1ccccc1-c1ccc(=O)n(CC(=O)NC2CCc3ccccc32)n1 (stereo not drawn),88.2*,-27.6,-8.7,5.2,23.1
CC(C)NC(=O)c1cc(C2CCCCN2C(=O)c2cc(C(C)(C)C)nn2C)on1 (stereo not drawn),.,14.1,0.1,.,.
CNC(=O)C1CC(=O)N(Cc2ccc3c(c2)OCO3)C(=Nc2ccc(OC)cc2)S1 (stereo not drawn),10.4,-4.5,-1.8,-5.8,-30.1*
Cc1nnc(NC(=O)c2nc(S(=O)(=O)Cc3ccccc3)ncc2Cl)s1,-0.5,-22.8,-10.2,-3.8,-6.1
COc1ccc(N2CCN(CCCNC(=O)c3cnn(-c4ccc(F)cc4)c3-n3cccc3)CC2)cc1,41.4*,.,-9.3,-0.6,-16.6
CCN(CC(=O)Nc1ccc(NC(C)=O)cc1)C(=O)CCN1C(=O)C2CC=CCC2C1=O (stereo not drawn),2.8,-9.9,-13.2,-4.5,-43.9*
Cc1sc2nc(CSc3ccccc3)nc(N3CCN(C)CC3)c2c1C,4.2,-93.3*,-3.0,-10.2,-41.7*
CCc1ccccc1OCCCCN1CCCC1,4.6,?,-0.5,-15.2,-26.2
S=C(NCCc1ccccc1)N/N=C/c1ccccc1Cl,4.5,-24.1,-13.0,5.0,-32.8*
COc1ccc(Nc2c3c(nc4ccccc24)CCCC3)cc1OC,-0.4,-22.9,-14.9,-1.1,6.0
COC(=O)[C@]1(Cc2ccccc2)N[C@H](c2ccc(-c3cc(C(C)=O)cs3)cc2)[C@@H]2C(=O)N(C)C(=O)[C@@H]21,2.1,-20.8,-24.3,-2.8,-11.1
COc1ccccc1N1CCN(CCCNC(=O)Nc2ccccc2)CC1,0.8,-28.7,21.6,-11.2,-17.6
Cc1cccc(CSC(=N)N)c1,5.1,-6.8,-2.6,-0.9,-6.1
c1ccc(CN2CCN(CCOCCOc3cccc4ccccc34)CC2)cc1,22.5,?,-15.4,-8.8,-42.5*
O=C(NCc1ccncc1)c1cn(-c2ccccc2)nc1-c1cccnc1,0.0,-2.3,-0.9,-2.4,-11.1
SMILES,D1 agonist,D3 antag,D3 ag,D1 PAM,D1 antagonist
CC(C)NC(=O)CCCc1cn(C)c2ccccc12,1.8,18.9,4.6,1.1,-1.8
COc1cccc(S(=O)(=O)N(C)C[C@@H]2OCc3cn(nn3)CCCC(=O)N([C@@H](C)CO)C[C@H]2C)c1,.,-17.5,-2.3,.,.
O=C(Cn1ncc(Cl)c(Cl)c1=O)NC(=O)NC1CCCCC1,.,-68.1*,-13.1,.,.
N#C/C(=C\c1ccncc1)c1nc2ccccc2[nH]1,4.6,-0.9,-1.2,4.5,-11.2
CC1=CC(C)(C)N(C(=O)c2ccccc2)c2ccc(C)cc21,56.8*,-0.4,-2.4,-2.5,-13.0
CSc1nc(N)nc(SCC(=O)Nc2cccc(F)c2)c1C#N,19.3,8.5,-5.4,-13.3,-44.5*
Cc1cc2c(s1)c1cnn(Cc3c(F)ccc(F)c3F)c(=O)c1n2C,0.4,.,.,-3.4,4.1
COc1ccc(C(=O)NCC(c2ccc(F)cc2)N2CCOCC2)cc1S(=O)(=O)N1CCCC1 (stereo not drawn),6.4,8.4,7.7,6.3,-0.4
Cc1cc(C(F)F)n2ncc(C(=O)NCc3ccccc3C(F)(F)F)c2n1,6.0,-6.9,4.5,8.9,15.3
CC(=O)Nc1nnc(/C=C/c2cccc([N+](=O)[O-])c2)s1,-2.0,25.9,8.4,-0.7,-54.4*
CCOC(=O)C1=C(C)NC(SCC(=O)Nc2cc(C)on2)=C(C#N)C1c1cccs1 (stereo not drawn),3.3,4.8,6.7,-6.2,-48.2*
CC(=O)NC(c1ccccc1)c1nc(-c2cccc(C(F)(F)F)c2)cs1 (stereo not drawn),.,-7.4,-6.9,.,.
O=C(OCC(=O)N1CCCCC1)c1cc(NS(=O)(=O)c2ccc(Cl)c([N+](=O)[O-])c2)ccc1O,6.4,-50.5*,-8.3,-9.4,-0.3
COc1ccc(OCCCCN(C)Cc2ccccc2)cc1,2.9,-28.6,-26.6,-0.2,0.4
Cc1cccc(OCC(O)CN2CCN(c3ccccn3)CC2)c1C (stereo not drawn),7.1,-20.8,68.5*,-8.5,-25.6
Cc1cccc(-n2c(O)c(C=Nc3ccc(O)cc3)c3ccccc3c2=O)n1,3.2,-3.8,5.6,-4.5,-14.1
C/C(=N/NC(=O)c1ccccn1)c1ccncc1,0.4,-17.1,-16.2,0.2,15.7
Cc1ccccc1N=C1SCC(=O)N1Cc1ccccc1,8.5,11.8,-0.2,-0.5,20.2
CCOc1ccc(S(=O)(=O)N2CCC(C(=O)N3CCCCCC3)CC2)cc1Cl,9.1,6.5,0.4,-8.5,-40.1*
CNC(=O)c1nnsc1S(=O)(=O)c1ccc(Cl)cc1,3.7,-110.0*,-19.1,-6.2,-8.0
COc1ccc(NC(=S)Nc2ccc3nccnc3c2)cc1,3.2,-25.3,-0.6,-5.4,-33.8*
CC1OC(CCc2cccc(Cl)c2)Cc2[nH][nH]c(=O)c21 (stereo not drawn),.,0.0,-10.4,.,.
CC(C)(S)C(=O)N[C@@H](CS)C(=O)O,.,.,5.8,.,.
COc1ccc(S(=O)(=O)N2CCC(O)(c3ccc(Cl)cc3)CC2)cc1,10.8,12.4,-5.1,-7.0,-35.8*

# Screens (PubChem BioAssay)
